{"source": "PubChem BioAssay (NCATS)", "note": "Results filed as inconclusive are left out. Calls of active or inactive are those of the source. Calls follow the shape of the dose curve; as a rule, active = well fitted inhibition curve with a large enough effect; inconclusive = small, poorly fitted or top-dose-only effect; inactive = no such curve, though single readings can be large or run the other way. Potency is read from the fitted curve at half-maximal effect."}
{"assay": "BET inhibitor-based combinations targeting novel dependencies in MECOM-rearranged (r) AML: UCSD-AML1 cell line (AID 2202235); also: nearly all actives have a fitted effect of over 40% in size", "settings": "UCSD-AML1 AML cells viability, CellTiter-Glo, 48 h; series mostly up to 46 µM", "source_text": "Ecotropic viral insertion site 1 (EVI1) is located on chromosome 3q26.2 as part of the MECOM (MDS and EVI1 complex) locus. Under normal hematopoiesis, EVI1 is a regulator of hematopoietic stem cell maintenance and self-renewal and EVI1 levels decrease as the cells differentiate. In approximately 5-10% of de novo acute myeloid leukemia (AML) EVI1 is aberrantly expressed, including Chromosomal inv(3)(q21;q26.2) or t(3;3)(q21;q26.2) alterations (MECOM-r) that account for about 50% of AML with EVI1 overexpression 31. AMLs with high levels of EVI1 have a poor prognosis and an overall survival time averaging between 10-14 months. EVI1 overexpression confers resistance in leukemia cells, highlighting the need to develop new targeted therapies for EVI1 overexpressing AMLs. Here, we performed an unbiased chemical drug screening by evaluating the single agent activity of a collection of 2,480 oncology-focused, approved and investigational drugs (NCATS Mechanism Interrogation Plates, MIPE v5.0) against a panel of seven AML cell lines. These included four MECOM-r cell-lines (AML-191, AML-194, UCSD-AML1 and HNT-34) and three non-MECOM-r AMLs (MV4-11, OCI-AML3 and SET-2). Exploiting the mechanistic redundancy built in the library, we identified target-level sensitivities in MECOM-r AML cells and relative activity as compared to other AML subtypes.\nA collection of 2480 mechanistically annotated dugs (MIPE v5.0) was used to screen four 3q26.2 rearranged AML cell lines and three non-3q26.2 rearranged AML cell lines. This library purposely exploits redundancy by including multiple inhibitors of key onco-targets, while simultaneously encompassing mechanistic diversity, targeting more than 800 distinct mechanisms of action. Briefly, cells were seeded in 5 uL of growth media using a Multidrop Combi dispenser into 1536 well white polystyrene tissue culture treated plates (Corning) at a density of 500cells/well. For each cell-line, for each of the 2480 drugs in MIPE v5.0 library, an 11-point dose curve was generated via a 1536 pin-tool. Plates were incubated for 48 hr at standard incubator conditions, covered by a stainless steel gasketed lid to prevent evaporation. Cell viability was determined by luminescence based, Cell Titer Glo assay (Promega). In detail, 3 uL of Cell Titer Glo were added to each well and plates were incubated at room temperature for 15 min with a stainless-steel lid in place. Luminescence readings were taken using a Viewlux (PerkinElmer) with a 2 s exposure time per plate. Compound dose-response curves were normalized to DMSO and empty well controls on each plate. Quantitative drug activity data from dose-response curves was determined utilizing area Under the Curve (AUC) and Z-transformed AUC (Z-AUC, a mean-centering transformation applied to each individual cell-line screened)."}
{"smiles": "O=C(O)/C(S)=C/c1ccc(I)cc1", "Potency": "inactive"}
{"smiles": "C=CC(=O)Nc1cc2c(Nc3ccc(F)c(Cl)c3)ncnc2cc1C#CC(C)(C)N1CCN(C)CC1", "Potency": "4170 nM (active)"}
{"smiles": "CC(C)n1ncnc1-c1cn2c(n1)-c1ccc(O[C@@H](C)C(N)=O)cc1OCC2", "Potency": "5250 nM (active)"}
{"smiles": "O=C(NOCCO)c1ccc2cncn2c1Nc1ccc(I)cc1F", "Potency": "1320 nM (active)"}
{"smiles": "NS(=O)(=O)Oc1ccc2c3c(c(=O)oc2c1)CCCCC3", "Potency": "inactive"}
{"smiles": "Cc1ccc(C(=O)N(CCCN)[C@@H](c2nc3cc(Cl)ccc3c(=O)n2Cc2ccccc2)C(C)C)cc1", "Potency": "26.3 nM (active)"}
{"smiles": "Cc1[nH]c(/C=C2\\C(=O)Nc3ccc(F)cc32)c(C)c1C(=O)NC[C@H](O)CN1CCOCC1", "Potency": "10500 nM (active)"}
{"smiles": "Cc1cc(C)c2c(c1)[C@@H](N(Cc1cc(C(F)(F)F)cc(C(F)(F)F)c1)c1nnn(C)n1)CCCN2CC1CCC(C(=O)O)CC1", "note": "(stereo not given in full)", "Potency": "inactive"}
{"smiles": "CC[C@H]1OC(=O)[C@H](C)[C@@H](O[C@H]2C[C@@](C)(OC)[C@@H](O)[C@H](C)O2)[C@H](C)[C@@H](O[C@@H]2O[C@H](C)C[C@H](N(C)C)[C@H]2O)[C@](C)(O)C[C@@H](C)C(=O)[C@H](C)[C@@H](O)[C@]1(C)O", "Potency": "inactive"}
{"smiles": "Cc1ccc(C(=O)OCc2ccc([C@@H](CN)C(=O)Nc3ccc4cnccc4c3)cc2)c(C)c1", "Potency": "14400 nM (active)"}
{"smiles": "Cc1cc(Nc2ncnc3ccc(NC4=NC(C)(C)CO4)cc23)ccc1Oc1ccn2ncnc2c1", "Potency": "inactive"}
{"smiles": "C[C@@H]1COCCN1c1cc(-c2ccnn2C)c2ccnc(-c3ccn[nH]3)c2n1", "Potency": "66.1 nM (active)"}
{"smiles": "COc1ccc2c(c1)CC[C@@H]1[C@@H]2CC[C@]2(C)[C@@H](NCCCCCCN3C(=O)C=CC3=O)CC[C@@H]12", "Potency": "inactive"}
{"smiles": "Cc1c(-c2ccc(-c3ccccc3F)cc2)nc2ccc(F)cc2c1C(=O)O", "Potency": "742 nM (active)"}
{"smiles": "C[C@H]1CNC(=O)c2cnn3ccc(nc23)N[C@H](C)c2cc(F)ccc2O1", "Potency": "833 nM (active)"}
{"smiles": "CC(C)c1ccc(Cn2ccc3c4c(N)nc(NC5CC5)nc4ccc32)cc1", "Potency": "1320 nM (active)"}
{"smiles": "COC(=O)[C@H](CCCN=C(N)N)NS(=O)(=O)c1ccc(C)cc1", "Potency": "inactive"}
{"smiles": "CC(C)(C)c1nc2c3cc[nH]c(=O)c3c3cc(F)ccc3c2[nH]1", "Potency": "235 nM (active)"}
{"smiles": "NS(=O)(=O)c1ccc(Cc2c(-c3cccc(-c4ccccc4)c3)nn(-c3nc(C(=O)O)cs3)c2CC2CC2)cc1", "Potency": "inactive"}
{"smiles": "N#CC(c1ccnc(NCCc2cccnc2)n1)c1nc2ccccc2s1", "note": "(stereo not given)", "Potency": "18600 nM (active)"}
{"smiles": "CNc1nc(-c2ccc3c(N)n[nH]c3c2)cc(N2C[C@@H](C(=O)NC3CCCCC3)CC[C@H]2C)n1", "Potency": "742 nM (active)"}
{"smiles": "COc1ccc(C(=O)N2CCN(c3ccc4c(c3)CCC(=O)N4)CC2)cc1OC", "Potency": "inactive"}
{"smiles": "Cc1cc2cc(Oc3ccnc(Nc4cccc(CS(=O)(=O)NCCN(C)C)c4)n3)ccc2[nH]1", "Potency": "16600 nM (active)"}
{"smiles": "COc1cc(-c2cn(C)c(=O)c3cnccc23)cc(OC)c1CN(C)C", "Potency": "inactive"}
{"smiles": "C=C1CCC2[C@](C)(CO)C(O)CC[C@]2(C)C1C/C=C1/C(=O)OCC1O", "note": "(stereo not given in full)", "Potency": "11800 nM (active)"}
{"smiles": "COc1cccc(-c2c(C)n(Cc3c(F)cccc3C(F)(F)F)c(=O)n(C[C@H](NCCCC(=O)O)c3ccccc3)c2=O)c1F", "Potency": "inactive"}
{"smiles": "CC(C)(c1ccc(OCC(O)CO)cc1)c1ccc(OCC(O)CCl)cc1", "note": "(stereo not given)", "Potency": "inactive"}
{"smiles": "COc1ccc2[nH]c(S(=O)Cc3ncc(C)c(OC)c3C)nc2c1", "note": "(stereo not given)", "Potency": "inactive"}
{"smiles": "C=CC(=O)Nc1cccc(Nc2nc(Nc3ccc(N4CCN(C(C)=O)CC4)cc3OC)ncc2C(F)(F)F)c1", "Potency": "5900 nM (active)"}
{"smiles": "CNCCCOc1cc(F)c(-c2c(Cl)nc3ncnn3c2N[C@@H](C)C(F)(F)F)c(F)c1", "Potency": "118 nM (active)"}
{"smiles": "COc1cc(F)ccc1-c1ncnc(Nc2cccc(CS(C)(=N)=O)c2)n1", "note": "(stereo not given)", "Potency": "833 nM (active)"}
{"smiles": "CO[C@@H]1[C@@H](O)[C@H](O)[C@@H](n2c3c(Cl)cccc3c3c4c(c5c6cccc(Cl)c6[nH]c5c32)C(=O)NC4=O)O[C@H]1CO", "Potency": "1050 nM (active)"}
{"smiles": "Cn1cc(C2=C(c3cn(C)c4cc([N+](=O)[O-])ccc34)C(=O)NC2=O)c2ccccc21", "Potency": "833 nM (active)"}
{"smiles": "CC(=O)c1ccc2c(c1)c1cc(C(C)=O)ccc1n2CCNC(C)C", "Potency": "833 nM (active)"}
{"smiles": "CC1Oc2cc(cnc2N)-c2c(nn(C)c2C#N)CN(C)C(=O)c2ccc(F)cc21", "note": "(stereo not given)", "Potency": "20900 nM (active)"}
{"smiles": "CNC(=O)[C@H]1O[C@@H](n2cnc3c(NCc4cccc(I)c4)nc(Cl)nc32)[C@H](O)[C@@H]1O", "Potency": "inactive"}
{"smiles": "N#CCC1(n2cc(-c3ncnc4[nH]ccc34)cn2)CN(C2CCN(C(=O)c3ccnc(C(F)(F)F)c3F)CC2)C1", "Potency": "3720 nM (active)"}
{"smiles": "Cc1onc(-c2ccc(F)cc2)c1COc1ccc(C(=O)N2CCS(=O)(=O)CC2)cn1", "Potency": "inactive"}
{"smiles": "COc1cc(OC)c(NC(=O)Nc2cc(C)on2)cc1Cl", "Potency": "inactive"}
{"smiles": "CCS(=O)(=O)N1CCC(C(C)n2c(C)c(C(=O)NCc3c(OC)cc(C)[nH]c3=O)c3ccccc32)CC1", "note": "(stereo not given)", "Potency": "inactive"}
